# In PubChem BioAssay (NCATS):
# Unmarked numbers belong to inactive results. Results filed as inconclusive are left out. The list shows a part of the results. Calls of active or inactive are those of the source. Unless noted, the call rests on the fitted dose curve; in most records, active means well fitted curve in either direction with a large enough effect (not every such curve was filed as active); inconclusive means small, poorly fitted or top-dose-only effect, or another doubt; inactive means flat fitted curve, though single readings scatter.
# What was measured:
# [1] = molecular target: Lysosomal acid glucosylceramidase (Homo sapiens) (UniProt P04062); experiment: Glucocerebrosidase-p2 (AID 348; in the data active means potency below about 10 µM; further: potency means the concentration at half of the fitted maximal effect); settings: purified GBA, blue fluorogenic substrate, 40 min
# Sequence of Lysosomal acid glucosylceramidase (Homo sapiens) (P04062 whole entry, looked up): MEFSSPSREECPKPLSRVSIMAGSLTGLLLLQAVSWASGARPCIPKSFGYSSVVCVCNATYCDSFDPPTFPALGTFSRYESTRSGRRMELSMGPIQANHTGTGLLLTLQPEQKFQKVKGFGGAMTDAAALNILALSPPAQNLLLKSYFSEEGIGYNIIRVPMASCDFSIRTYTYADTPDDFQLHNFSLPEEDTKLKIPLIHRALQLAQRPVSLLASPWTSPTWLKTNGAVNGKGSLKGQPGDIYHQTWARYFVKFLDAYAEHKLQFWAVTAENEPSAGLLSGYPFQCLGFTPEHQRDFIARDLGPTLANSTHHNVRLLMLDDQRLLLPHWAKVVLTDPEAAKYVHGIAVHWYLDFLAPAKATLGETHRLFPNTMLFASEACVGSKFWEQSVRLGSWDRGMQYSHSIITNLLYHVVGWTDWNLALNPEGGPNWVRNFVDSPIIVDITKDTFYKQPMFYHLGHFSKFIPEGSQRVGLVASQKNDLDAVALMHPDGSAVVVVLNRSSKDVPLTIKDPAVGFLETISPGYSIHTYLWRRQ
# In short: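 Compounds titrated from 0.6 nM upwards against 0.2 nM enzyme in pH 5.9 citric acid/KH2PO4, taurocholate, tween-20; blue fluorogenic substrate 80 uM, 40 min room temperature, stopped and read Ex 365/Em 440 for AC50.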
# [2] = AP1 Signaling Pathway (AID 357); settings: ME-180 AP-1-bla reporter, EGF-induced, beta-lactamase ratio, 5 h; at 7.69 µM (top of the series) unless noted; further: on the % scale 0 is the no-effect control and ±100 the full control effect
# In short: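 AP-1-bla ME-180 cells with beta-lactamase reporter under AP-1 response element, stimulated with EC50 EGF; compounds titrated, 5 hours at 37 degrees Celsius. CCF4 read at 460/530 nm ratio; positive and negative modulators judged by AC50.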
# [3] = molecular target: Cytochrome P450 1A2 (Homo sapiens) (UniProt P05177); experiment: p450-cyp1a2 (AID 410; calls by dose curve; further: potency means the concentration at half of the fitted maximal effect;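 on activity change, negative = inhibition: -100% = full effect of reference inhibitor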); settings: recombinant CYP1A2, luciferin-ME demethylation, luminescence; series mostly up to 11.4 µM
# Sequence of Cytochrome P450 1A2 (Homo sapiens) (P05177 whole entry, looked up): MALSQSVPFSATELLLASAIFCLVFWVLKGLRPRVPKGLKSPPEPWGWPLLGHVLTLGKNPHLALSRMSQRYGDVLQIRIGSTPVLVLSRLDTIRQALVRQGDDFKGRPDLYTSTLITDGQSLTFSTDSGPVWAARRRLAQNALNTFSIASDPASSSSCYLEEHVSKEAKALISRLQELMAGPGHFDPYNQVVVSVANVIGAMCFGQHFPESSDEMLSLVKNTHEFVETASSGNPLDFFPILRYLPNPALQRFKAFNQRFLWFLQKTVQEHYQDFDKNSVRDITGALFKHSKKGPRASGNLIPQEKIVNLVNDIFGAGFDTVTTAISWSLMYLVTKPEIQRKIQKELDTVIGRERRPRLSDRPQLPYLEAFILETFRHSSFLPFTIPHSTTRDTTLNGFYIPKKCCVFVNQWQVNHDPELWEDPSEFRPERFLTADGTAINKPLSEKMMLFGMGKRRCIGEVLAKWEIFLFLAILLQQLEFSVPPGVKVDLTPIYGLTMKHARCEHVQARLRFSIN
# In short: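 Luminescent readout of luciferin formed from Luciferin-ME by human CYP1A2; data normalized against complete inhibition by 57 uM furafylline. Enzyme 20nM, substrate 100uM at Km, 100mM KPO4 buffer, 60 min reaction at room temperature.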
# [4] = NFAT Signaling Pathway (AID 444); settings: Jurkat NFAT-bla M1, carbachol, beta-lactamase ratio, 5 h; at 7.69 µM (top of the series) unless noted;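 further: carbachol stimulus at about its EC50 of 1 µM final; on the % scale 0 is the no-effect control and ±100 the full control effect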
# In short: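 Jurkat cells with NFAT-driven β-lactamase reporter and co-expressed M1 receptor, stimulated with carbachol (final 1 uM, ~EC50), compound titration, 5 h at 37 °C. CCF4 loaded 1 h at RT; 460/530 nm ratio gave %activity and AC50.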
# [5] = Stat Signaling Pathway (AID 446); settings: ME-180 (cervical carcinoma) SIE beta-lactamase reporter, IL-6 stimulated, 5 h; at 7.69 µM (top of the series) unless noted;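 further: ME-180 cervical cancer cells given 40 pM IL-6 alongside compound; SIE-controlled beta-lactamase reporter measured as 460/530 nm FRET emission ratio; on the % scale 0 is the no-effect control and ±100 the full control effect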
# In short: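 IL-6/STAT signaling read in ME-180 cells via an SIE beta-lactamase reporter. Stimulus was 40 pM IL-6 (its AC50) for 5 hrs, so both activation and inhibition register.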
# [6] = molecular target: Glucocorticoid receptor (Homo sapiens) (UniProt P04150); experiment: GR-GFP Redistribution (AID 450;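 active means compounds whose dose series gives a full or clear partial fitted curve of increased nuclear translocation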; further: potency means the concentration at half of the fitted maximal effect); settings: U2OS GR-GFP nuclear translocation, laser cytometry, 2 h
# Sequence of Glucocorticoid receptor (Homo sapiens) (P04150 whole entry, looked up, the tested form may be a part): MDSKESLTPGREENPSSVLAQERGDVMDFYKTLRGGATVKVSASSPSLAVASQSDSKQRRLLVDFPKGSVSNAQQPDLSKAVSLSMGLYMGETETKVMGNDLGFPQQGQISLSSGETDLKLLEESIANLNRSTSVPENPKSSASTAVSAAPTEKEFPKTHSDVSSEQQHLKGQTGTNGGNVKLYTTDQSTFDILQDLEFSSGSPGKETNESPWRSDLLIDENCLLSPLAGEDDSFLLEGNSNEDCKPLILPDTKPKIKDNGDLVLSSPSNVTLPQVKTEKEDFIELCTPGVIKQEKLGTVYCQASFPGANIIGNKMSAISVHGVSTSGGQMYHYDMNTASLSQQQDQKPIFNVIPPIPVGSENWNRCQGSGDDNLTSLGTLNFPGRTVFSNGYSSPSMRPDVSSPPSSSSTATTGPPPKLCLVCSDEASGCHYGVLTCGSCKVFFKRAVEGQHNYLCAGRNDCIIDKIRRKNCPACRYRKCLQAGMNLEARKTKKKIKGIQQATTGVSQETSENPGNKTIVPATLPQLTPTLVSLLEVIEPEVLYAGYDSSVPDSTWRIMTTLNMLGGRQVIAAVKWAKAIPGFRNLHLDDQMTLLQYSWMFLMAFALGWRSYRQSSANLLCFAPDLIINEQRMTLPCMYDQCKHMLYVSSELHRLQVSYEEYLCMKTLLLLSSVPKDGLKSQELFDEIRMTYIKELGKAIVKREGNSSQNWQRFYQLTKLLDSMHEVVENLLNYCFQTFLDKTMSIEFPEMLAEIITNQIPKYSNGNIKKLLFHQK
# [7] = molecular target: Glucocorticoid receptor (Homo sapiens) (UniProt P04150); experiment: GR-EFC Redistribution (AID 451; calls by dose curve; further: potency means the concentration at half of the fitted maximal effect); settings: CHO-K1 GR-EFC translocation, beta-gal luminescence, 2 h
# In short: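 CHO-K1 cells expressing nuclear EA and GR-ED fragments of b-gal; compounds titrated up to 46 uM final, 2 h at 37 C. GR nuclear translocation read as complemented b-gal luminescence after 1 h RT detection.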
# [8] = molecular target: Mitogen-activated protein kinase 10 (Mus musculus) (UniProt Q61831); experiment: JNK3 AlphaScreen Assay (AID 530); settings: JNK3 lysate, c-Jun phosphorylation; series mostly up to 11.4 µM;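 further: kinase came from lysate of stimulated human HepG2 cells; signal reports phosphorylation of biotinylated GST-cJun 1-79 at Ser73 with 10 µM ATP; on the % scale 0 is the no-effect control and ±100 the full control effect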
# In short: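 Pre-activated (IL-1β/TNFα) JNK3 in HepG2 lysates phosphorylates biotin-GST-cJun(1-79), 10 uM ATP; anti-phospho-cJun(Ser73) AlphaScreen read at room temperature, pH 7.6 Tris buffer. Compounds pre-incubated 15 min as titrations.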
# [9] = molecular target: 3',5'-cyclic-AMP phosphodiesterase 4B (Homo sapiens) (UniProt Q07343); experiment: qHTS Assay for Inhibitors of PDE-IV (AID 607; active means well fitted activation curve with a large enough effect in the main read-out, with a control signal flat, not every such curve was filed as active; further: % of control where 0% means no effect); settings: HEK293 ACTOne CNG channel cells, membrane potential fluorescence; series mostly up to 22.9 µM
# Sequence of 3',5'-cyclic-AMP phosphodiesterase 4B (Homo sapiens) (Q07343 whole entry, looked up): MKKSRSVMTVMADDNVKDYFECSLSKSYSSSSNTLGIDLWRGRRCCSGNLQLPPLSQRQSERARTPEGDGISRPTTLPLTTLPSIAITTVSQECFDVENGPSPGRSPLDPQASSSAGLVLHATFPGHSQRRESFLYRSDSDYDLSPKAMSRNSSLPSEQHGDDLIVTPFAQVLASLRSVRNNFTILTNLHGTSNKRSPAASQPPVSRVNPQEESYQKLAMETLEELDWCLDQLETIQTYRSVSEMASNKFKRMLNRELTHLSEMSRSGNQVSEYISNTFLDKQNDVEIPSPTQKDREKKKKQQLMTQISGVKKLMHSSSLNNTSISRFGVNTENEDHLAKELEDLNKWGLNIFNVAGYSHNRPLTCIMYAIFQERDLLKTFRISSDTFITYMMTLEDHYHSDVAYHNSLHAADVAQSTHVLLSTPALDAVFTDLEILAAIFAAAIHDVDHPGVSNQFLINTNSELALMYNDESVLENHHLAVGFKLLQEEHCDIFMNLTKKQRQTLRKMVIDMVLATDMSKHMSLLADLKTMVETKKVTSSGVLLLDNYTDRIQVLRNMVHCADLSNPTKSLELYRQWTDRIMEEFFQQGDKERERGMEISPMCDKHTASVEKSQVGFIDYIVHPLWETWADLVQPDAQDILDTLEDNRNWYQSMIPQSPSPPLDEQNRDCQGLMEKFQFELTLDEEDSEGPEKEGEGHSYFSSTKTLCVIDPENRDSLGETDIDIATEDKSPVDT
# In short: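 Live HEK293 cells with a modified cyclic nucleotide-gated (CNG) channel report intracellular cAMP via membrane-potential dye fluorescence (ex 535/em 590 nm). Endogenous PDE-IV was targeted. Compounds were tested at up to 22.9 uM final; RO 20-1724 100 uM served as control.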
# [10] = molecular target: Fructose-bisphosphate aldolase A (Oryctolagus cuniculus) (UniProt P00883); experiment: qHTS Assay for Inhibitors of Fructose-1,6-bisphosphate Aldolase from Giardia Lamblia: Rabbit FBPA Selectivity (AID 2794; active means well fitted inhibition curve with a large enough effect; further: on the % scale 0 is the no-effect control and ±100 the full control effect; nearly all actives have a fitted effect of over 60% in size); settings: Rabbit muscle FBPA enzyme inhibition, selectivity counter-screen; series mostly up to 57.5 µM
# Sequence of Fructose-bisphosphate aldolase A (Oryctolagus cuniculus) (P00883 whole entry, looked up): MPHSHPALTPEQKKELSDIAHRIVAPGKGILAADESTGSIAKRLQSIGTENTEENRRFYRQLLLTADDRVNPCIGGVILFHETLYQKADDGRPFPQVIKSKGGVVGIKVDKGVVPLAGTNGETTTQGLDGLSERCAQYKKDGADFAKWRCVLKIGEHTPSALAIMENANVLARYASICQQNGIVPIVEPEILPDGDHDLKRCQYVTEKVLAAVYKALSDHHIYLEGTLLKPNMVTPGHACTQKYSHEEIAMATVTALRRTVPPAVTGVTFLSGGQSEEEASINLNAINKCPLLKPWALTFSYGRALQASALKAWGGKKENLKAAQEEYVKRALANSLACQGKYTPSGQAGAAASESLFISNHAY
# In short: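 Titrations up to 57.5 uM (final) were pin-transferred onto the coupling enzyme mix and held 10 min at room temperature. Substrate with the coupled detection system and AmpLite Red followed, and after 20 min fluorescence was measured.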
# [11] = qHTS Assay for Inhibitors of Fructose-1,6-bisphosphate Aldolase from Giardia Lamblia: Coupling assay counterscreen confirmation (AID 2795; active means well fitted inhibition curve with a large enough effect; further: on the % scale 0 is the no-effect control and ±100 the full control effect; nearly all actives have a fitted effect of over 55% in size); settings: GAPDH coupling enzyme counterscreen, biochemical; series mostly up to 57.5 µM
# In short: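 Coupling-system counterscreen without aldolase: glyceraldehyde-3-phosphate coupling enzymes preincubated 10 min with compound (up to 57.5 uM final), then substrate and AmpLite Red detection added for 20 min at RT. Fluorescence read at 525/598 nm.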
Compound,Potency [1],"activity change, negative = inhibition [2]","activity change, negative = inhibition [3]","activity change, negative = inhibition [4]","activity, negative = inhibition [5]",Potency [6],Potency [7],Potency [8],Potency [9],outcome [10],outcome [11],Potency [3]
O=C(O)c1cc(N=Nc2ccc([N+](=O)[O-])cc2)ccc1O,> 11.4 µM,-28%,-15.3% [at 2.29 µM],28.6%,-2.69%,> 46 µM,> 9.22 µM,inactive,inactive,,,
CCN(CC(=O)NC(=O)NCc1ccccc1)Cc1nc2ccccc2c(=O)[nH]1,,,,,,,,,,inactive,inactive,
COc1cccc(Cn2c(=O)c(C)nc3cnc(Oc4cccc(Cl)c4)nc32)c1,> 11.4 µM,-22.3%,,-7.01%,-2.38%,> 9.22 µM,> 46 µM,inactive,,,,25.1 µM (active)
NS(=O)(=O)c1ccc(N=Nc2c(O)c(C(=O)O)cc3ccccc23)cc1,> 11.4 µM,1.12%,,3.68%,5.99%,> 46 µM,> 9.22 µM,inactive,inactive,,,inactive
O=C(O)CSc1ncccc1[N+](=O)[O-],> 11.4 µM,6.57%,,2.05%,1.22%,> 46 µM,> 9.22 µM,inactive,,,,inactive
O=C(O)CC[C@]1(C(=O)O)CCC(=O)c2ccccc21,> 11.4 µM,11.8%,,4.42%,2.44%,> 46 µM,> 9.22 µM,inactive,,,,inactive
CCN(CC)C[C@@H](O)c1ccc2ccc3ccccc3c2c1,> 11.4 µM,15.5%,,16.1%,13.3%,> 46 µM,> 9.22 µM,inactive,inactive,,,0.794 µM (active)
O=P(O)(O)O[C@@H]1O[C@H](CO)[C@@H](O)[C@H](O)[C@@H]1O,> 11.4 µM,4.24%,,2.61%,6.12%,> 46 µM,> 9.22 µM,inactive,inactive,,,inactive
O=C(O)c1cc(=O)[nH]c(=S)[nH]1,> 11.4 µM,-9.52%,-10.7% [at 2.29 µM],5.67%,6.7%,> 46 µM,> 9.22 µM,inactive,inactive,,,
Cc1cc2sc(C)[n+](CCCOS(=O)(=O)O)c2cc1C,> 11.4 µM,-5.1%,,7.47%,1%,> 46 µM,> 9.22 µM,inactive,inactive,,,inactive
CC(C)[C@@H](C)/C=C\[C@@H](C)[C@@H]1CC[C@H]2C3=CC=C4C[C@@H](O)CC[C@]4(C)[C@H]3CC[C@]21C,> 11.4 µM,-3.49%,,25.1%,-5.31%,> 46 µM,> 9.22 µM,inactive,inactive,,,inactive
Cn1cnc([N+](=O)[O-])c1[Se]c1nc(N)nc2c1ncn2[C@@H]1O[C@@H](CO)[C@H](O)[C@@H]1O,> 11.4 µM,4.67%,-12.8% [at 2.29 µM],8.52%,10.6%,> 46 µM,> 9.22 µM,inactive,inactive,,,
C(=Nc1cnc2ccccc2c1)c1ccc2ccccc2n1,> 11.4 µM,-2.4%,,3.2%,-6.04%,> 46 µM,> 9.22 µM,inactive,inactive,,,3.98 µM (active)
Nc1c(OCC(=O)O)ccc2cc(S(=O)(=O)O)ccc12,> 11.4 µM,3.51%,,-3.75%,-10.7%,> 46 µM,> 9.22 µM,inactive,inactive,,,inactive
CN(C)CCCNc1ncnc2nc[nH]c12,> 11.4 µM,-0.851%,,-10.5%,3.41%,> 46 µM,> 9.22 µM,inactive,inactive,,,inactive
Nc1ccc(C(=O)C[C@H](N)C(=O)O)cc1O,> 11.4 µM,8.27%,,-4.19%,6.37%,> 46 µM,> 9.22 µM,inactive,inactive,,,inactive
CN(C)CCCCN1CCc2c(n(C)c3ccccc23)C1=O,> 11.4 µM,14%,-14.1% [at 2.29 µM],5.6%,3.15%,> 46 µM,> 9.22 µM,inactive,inactive,,,
